Experiment [1] can be described thus: inhibitors of TNFa-induced NFkB p65 translocation, primary screen, imaging, HUVEC, MLSMR starter and 10KST1 sets (AID 438;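 active means inhibition above 20% together with a positive visual image hit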;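 further: compound added about 3h40 before a 20 min TNFalpha stimulation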;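 on inhibition: signal is the nuclear over cytoplasmic p65 intensity ratio per well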). The settings on record: HUVEC TNFa-induced p65 nuclear translocation; cell count: measured here: nuclei count (cytotoxicity indicator), at 2.08 µM; inhibition: at 2 µM, stronger effect = higher value, 0% TNFa-plus-vehicle, 100% no-TNFa wells.
Experiment [2] can be described thus: inhibitors of mutant huntingtin aggregation, primary screen, imaging, exon1htt(103Q)mCFP cells, high-content imaging (AID 483;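 active means visual image review flags a hit and inhibition of aggregation exceeds 20%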;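 further: compound exposure lasted 3 days before fixation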;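 on nuclei count: percent of the per-plate median nuclei count of sample wells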). The settings on record: exon1htt(103Q)mCFP cell line, aggregate imaging, at 2 µM; inhibition of aggregation: stronger effect = higher value; nuclei count: measured here: cell count, toxicity.
Experiment [3] is described as follows: inhibitors of E-selectin induction by TNFa, primary screen, imaging, HUVEC, immunofluorescence, MLSMR starter and 10KST1 sets (AID 487;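 active means visually confirmed hit in the image check and inhibition above 20%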;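 on inhibition: signal is fraction of cell area covered by stained E-selectin grains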;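 on nuclei count: 100% = median nuclei count of all wells on the same plate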). The settings on record: HUVEC TNFalpha-induced E-selectin immunofluorescence imaging, at 2 µM; inhibition: stronger effect = higher value; nuclei count: measured here: cell number, toxicity.
Experiment [4] can be described thus: DUSP6 inhibitors restoring Erk phosphorylation by chemical complementation, primary imaging in DUSP6-transfected HeLa (AID 609).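 On inhibition: phospho-Erk level distribution per well compared with pooled transfected vehicle control wells.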 The following applies: HeLa MKP-3 transfected, phospho-Erk imaging KS statistic, at 10 µM, cells stimulated with TPA for 15 min.
Experiment [5] has as its target Dual specificity protein phosphatase 6 (Homo sapiens) (UniProt Q16828). The experiment is described as above. The settings on record: HeLa MKP-3 transfected, phospho-Erk imaging KS statistic; at 10 µM; stronger effect = higher value; cells stimulated with TPA for 15 min.
Experiment [6] addresses Voltage-gated potassium channel subunit beta-2 (Rattus norvegicus) (UniProt P62483). Description: KvBeta enzyme negative modulators, primary screen, biochemical, NADPH fluorescence (AID 622;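 active means fluorescence slope higher than the sample average by over 3 SD, cut at about -0.22 in these data, passing the limit was not always enough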;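 further: slope of raw intensity against log time taken from 70 to 1610 s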). The settings on record: recombinant KvBeta, 4-cyanobenzaldehyde reduction, at 10 µM, stronger effect = higher value.
The target is the same in experiment [7]. As to the kind of experiment: KvBeta positive modulators, primary screen, biochemical, NADPH fluorescence (AID 623;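 active means NADPH fluorescence slope more negative than the mean of all samples by about 3 SD, 99.7% confidence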;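 further: fluorescence intensity change per second fitted from 20 to 320 s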). The following applies: Recombinant KvBeta, NADPH fluorescence decrease slope, 10 min; at 10 µM; stronger effect = lower value.
Experiment [8] deals with Alpha-2C adrenergic receptor (Homo sapiens) (UniProt P18825). As to the kind of experiment: modulators of alpha2C/GIRK thallium flux, primary screen, cell-based, HEK293 alpha2C/GIRK1/2 (AID 624;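 active means fluorescence slope after compound addition differing from the mean of all screened samples at 99.7% confidence, in either direction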;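 further: slope of fluorescence ratio to pre-addition baseline per second over 15 to 24 s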). The settings on record: thallium flux BTC fluorescence, at 10 µM, actives lie on both sides.
Sequence of Alpha-2C adrenergic receptor (Homo sapiens) (P18825 whole entry, looked up): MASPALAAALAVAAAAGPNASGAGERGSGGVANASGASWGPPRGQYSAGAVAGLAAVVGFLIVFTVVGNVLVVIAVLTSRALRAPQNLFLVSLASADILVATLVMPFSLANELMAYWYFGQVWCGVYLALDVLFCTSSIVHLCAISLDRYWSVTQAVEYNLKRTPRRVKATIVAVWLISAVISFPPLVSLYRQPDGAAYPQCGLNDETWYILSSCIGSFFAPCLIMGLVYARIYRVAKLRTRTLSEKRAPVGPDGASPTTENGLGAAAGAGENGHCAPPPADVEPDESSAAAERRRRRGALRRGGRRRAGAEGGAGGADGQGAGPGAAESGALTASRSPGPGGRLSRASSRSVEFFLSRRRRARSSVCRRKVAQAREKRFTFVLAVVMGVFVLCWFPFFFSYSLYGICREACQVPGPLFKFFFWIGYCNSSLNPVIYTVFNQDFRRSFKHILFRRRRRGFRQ
In experiment [9] the target is Muscarinic acetylcholine receptor M4 (Homo sapiens) (UniProt P08173). As to the kind of experiment: compounds altering M4/GIRK thallium flux, either direction, primary screen, M4 allosteric agonist project, cell-based, HEK293 M4/GIRK, BTC-AM (AID 625;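 active means fluorescence slope after compound addition differing from the mean of all tested samples at 99.7% confidence, mostly higher but some lower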;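 further: thallium influx through GIRK channels coupled to M4 in HEK293 cells with BTC-AM dye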). The settings on record: at 10 µM, actives lie on both sides.
Sequence of Muscarinic acetylcholine receptor M4 (Homo sapiens) (P08173 whole entry, looked up): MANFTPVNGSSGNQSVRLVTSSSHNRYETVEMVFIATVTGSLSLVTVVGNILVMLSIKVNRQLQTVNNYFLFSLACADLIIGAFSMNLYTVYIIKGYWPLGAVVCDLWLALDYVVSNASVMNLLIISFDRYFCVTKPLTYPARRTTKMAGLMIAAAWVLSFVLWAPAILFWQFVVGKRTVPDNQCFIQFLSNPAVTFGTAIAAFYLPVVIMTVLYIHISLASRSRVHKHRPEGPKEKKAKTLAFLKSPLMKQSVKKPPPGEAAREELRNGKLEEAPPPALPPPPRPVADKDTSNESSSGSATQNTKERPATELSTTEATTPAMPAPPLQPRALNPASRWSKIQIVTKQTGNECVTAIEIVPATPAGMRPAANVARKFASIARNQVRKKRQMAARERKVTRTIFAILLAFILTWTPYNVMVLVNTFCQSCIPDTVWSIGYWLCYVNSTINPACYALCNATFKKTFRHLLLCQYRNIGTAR
Experiment [10] can be described thus: inhibitors of larval lipid processing in zebrafish, primary screen, whole organism, PED6 fluorescence, gall bladder and intestine (AID 686;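 active means a full or partial loss of lipid-probe fluorescence in the fish gall bladder, intestine or both, judged by eye; inactive means no fluorescence loss, or compound toxic to the fish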;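 further: larvae 5 to 7 days old with five fish per well; signal comes from phospholipase A2 cleavage of quenched PED6 carried via bile; overnight exposure to compound and PED6 before scoring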). The settings on record: Zebrafish larvae PED6 lipid processing, fluorescence scoring; screened at 20 µM (by protocol).
The nature of experiment [11]: inhibitors of Chlamydomonas gravitaxis, primary screen, whole organism, Chlamydomonas reinhardtii, WT vs cilia-less mutant, absorbance, 96-well (AID 463189;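 active means inhibition at or above 50% relative to wild type and mutant plate controls; inactive means inhibition below 50%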;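 further: 0% = wild type cc124 cells in DMSO and 100% = ciliumless bld1 mutant cells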). The following applies: OD600 absorbance, 2 days, at 10 µM, stronger effect = higher value.
Experiment [12] in a line: inhibitors of Sendai virus-induced IRF3 signaling, primary screen, TLR/RLR signaling modifier project, cell-based, Sendai virus stimulus, luciferase, 10K MLSCN set (AID 602276;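 active means inhibition at or above 50% at 10 µM; inactive means inhibition below 50%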;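 further: firefly luciferase from ISG56 promoter only with Renilla not read in this screen; 0% = Sendai virus plus DMSO and 100% = medium plus DMSO without virus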). The following applies: HEK293 RL24 IRF3 luciferase reporter, at 10 µM, stronger effect = higher value.
The nature of experiment [13]: inhibitors of poly I:C-induced TLR3 signaling, primary screen, cell-based, poly I:C stimulus, luciferase, 10K MLSCN set (AID 602277;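 active means inhibition of the reporter signal at or above 50%; inactive means inhibition below 50%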). The settings on record: HEK293-TLR3 RL24 IRF3 luciferase reporter, at 10 µM, stronger effect = higher value. In general terms: A reporter such as luciferase makes a cellular process visible.
Where [14] appears, read: measured here: cell density z-score.
[15] abbreviates: measured here: nuclear c-Myc green intensity z-score.
Setting [16] is: measured here: nuclear pErk red intensity z-score, stronger effect = higher value.

Molecules are shown by their SMILES. The source made the active and inactive calls.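 How the source made its calls, unless noted: active means compounds giving at least 50% inhibition in the cell-based MKP-3 phosphatase rescue imaging test; inactive means the rest.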

A word on the inhibition: it is the relative decrease from the control value, in per cent.

Sequence of Dual specificity protein phosphatase 6 (Homo sapiens) (Q16828 whole entry, looked up): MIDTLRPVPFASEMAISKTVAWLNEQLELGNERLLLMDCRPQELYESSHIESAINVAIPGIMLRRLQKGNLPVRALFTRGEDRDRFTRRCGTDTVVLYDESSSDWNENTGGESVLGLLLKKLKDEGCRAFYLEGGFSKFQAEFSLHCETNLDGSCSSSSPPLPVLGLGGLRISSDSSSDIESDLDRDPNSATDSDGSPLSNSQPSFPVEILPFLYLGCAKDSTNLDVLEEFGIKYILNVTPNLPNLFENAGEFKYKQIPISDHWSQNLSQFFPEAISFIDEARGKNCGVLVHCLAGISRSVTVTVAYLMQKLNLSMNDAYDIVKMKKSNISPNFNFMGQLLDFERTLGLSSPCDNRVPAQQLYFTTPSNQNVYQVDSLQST
Sequence of Voltage-gated potassium channel subunit beta-2 (Rattus norvegicus) (P62483 whole entry, looked up): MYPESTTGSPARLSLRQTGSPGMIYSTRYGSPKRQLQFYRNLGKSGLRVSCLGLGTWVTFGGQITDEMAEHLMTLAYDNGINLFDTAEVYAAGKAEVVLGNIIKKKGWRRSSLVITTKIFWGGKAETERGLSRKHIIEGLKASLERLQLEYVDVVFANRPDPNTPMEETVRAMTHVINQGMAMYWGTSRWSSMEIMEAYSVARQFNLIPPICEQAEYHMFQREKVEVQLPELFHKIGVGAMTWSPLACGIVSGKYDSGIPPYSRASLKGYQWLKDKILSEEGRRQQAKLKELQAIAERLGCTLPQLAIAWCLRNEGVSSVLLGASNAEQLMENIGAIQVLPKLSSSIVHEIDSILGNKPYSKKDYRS

Regarding `CCOC(=O)CSC1=C(C#N)C(c2ccc(C)cc2)C(C(=O)OC)C(=O)N1` (configuration not stated), in experiment [1], the cell count turned out to be 643. The inhibition was 4.3% (inactive) in experiment [1]; -39.2% (inactive) in [3]; 2.92% (inactive) in [5]; 6.69% (inactive) in [11]; -15.1% (inactive) in experiment [12]; -12.7% (inactive) in experiment [13]. The inhibition of aggregation in [2] is -1.7% (inactive). The nuclei count in experiment [2] came to 81.9%; in experiment [3], 133%. For the same compound, the z-score in experiment [4] (setting [14]) is 0.598; in experiment [4] (setting [15]) it was 0.472; in [4] (setting [16]) it was -0.921. For the same compound, the results for the fluorescence slope in experiment [6] and in experiment [9] were -0.474 (inactive) and 0.00679 (inactive), respectively. In experiment [7], the NADPH fluorescence slope is -8.1e-06 (inactive). Besides, the slope in experiment [8] was 0.00434 (inactive). Further, the result in experiment [10] was inactive.

As to `N#CCc1nc2c3c4c(sc3ncn2n1)CCCC4`, the cell count in experiment [1] amounted to 436. Also, the inhibition in [1] is -7.3% (inactive); in [3], -12.1% (inactive); in experiment [5], 5.95% (inactive); in experiment [11], 0.738% (inactive); in [12], 5.18% (inactive); in experiment [13], -26.2% (inactive). Further, the inhibition of aggregation in experiment [2] is -155% (inactive). The nuclei count in experiment [2] amounted to 1.9%; in experiment [3] it was 130%. Besides, the figures for the z-score in experiment [4] (setting [14]), in [4] (setting [15]) and in [4] (setting [16]) were 0.106, 1.08 and 0.152, respectively. Further, the fluorescence slope in experiment [6] is -0.413 (inactive); in experiment [9] it was 0.00496 (inactive). In addition, the NADPH fluorescence slope in [7] was -4.9e-05 (inactive). In experiment [8], the slope is 0.00471 (inactive). The call in [10] was inactive.

Turning to `COc1ccc(C2/C(=C(/O)c3cnn(-c4ccccc4)c3C)C(=O)C(=O)N2CCN(C)C)cc1OC` (configuration not stated), the cell count in [1] stood at 517. The inhibition in [1] was -9.1% (inactive); in [3], -17.7% (inactive); in experiment [5], -6.86% (inactive); in experiment [11], -4.78% (inactive); in experiment [12] it was 2.76% (inactive); in [13] it was 15.6% (inactive). The inhibition of aggregation in [2] was 16% (inactive). Also, the nuclei count was 72.6% in experiment [2] and 125% in experiment [3]. Besides, the z-score in experiment [4] (setting [14]) is -1.21; in experiment [4] (setting [15]), 1.21; in experiment [4] (setting [16]), 1.2. Besides, the results for the fluorescence slope in experiment [6] and in experiment [9] were -0.428 (inactive) and 0.00527 (inactive), respectively. Further, the NADPH fluorescence slope in experiment [7] is -0.000117 (inactive). Also, the slope in [8] is 0.00586 (inactive). Also, the call in experiment [10] was inactive.

As for `CCOC(=O)c1[nH]c2ccc(OC)cc2c1NC(=O)CCN1CCC(C)CC1`, in experiment [1], the cell count came out at 568. The inhibition in experiment [1] was -0.3% (inactive); in experiment [3] it was -54.8% (inactive); in experiment [5], -8.59% (inactive); in [11] it was 29.3% (inactive); in experiment [12], -0.0655% (inactive); in [13], 13.6% (inactive). The inhibition of aggregation in experiment [2] is 6.8% (inactive). The results for the nuclei count in experiment [2] and in [3] were 110% and 115%, respectively. The z-score in experiment [4] (setting [14]) was 0.39; in experiment [4] (setting [15]), -0.288; in experiment [4] (setting [16]), -0.933. For the same compound, the fluorescence slope was -0.339 (inactive) in [6] and 0.00353 (inactive) in experiment [9]. In experiment [7], the NADPH fluorescence slope was -3.9e-05 (inactive). Also, the slope in experiment [8] was 0.00576 (inactive). In addition, in experiment [10], the compound was classed as inactive.

For `CC(NC(=O)NCCCC(=O)O)(C(F)(F)F)C(F)(F)F`, the cell count in [1] turned out to be 582. Further, the inhibition in experiment [1] is -3.7% (inactive); in [3] it was -76% (inactive); in experiment [5], -2.09% (inactive); in experiment [11], 11.9% (inactive); in [12], 18.9% (inactive); in experiment [13], 21.7% (inactive). Further, in experiment [2], the inhibition of aggregation was 8.7% (inactive). Moreover, the nuclei count in experiment [2] turned out to be 98.1%; in experiment [3] it was 122%. For the same compound, the z-score is -0.792 in experiment [4] (setting [14]), -0.179 in [4] (setting [15]) and 1.85 in experiment [4] (setting [16]). Besides, the values for the fluorescence slope in experiment [6] and in experiment [9] were -0.428 (inactive) and 0.00478 (inactive), respectively. For the same compound, the NADPH fluorescence slope in experiment [7] was -1.9e-05 (inactive). The slope in experiment [8] was 0.00567 (inactive). Moreover, the compound was called inactive in experiment [10].

Regarding `CC(C)(C)c1ccc(O)c(N)c1`, the cell count in experiment [1] turned out to be 646. Moreover, the inhibition is -5.1% (inactive) in experiment [1]; -65.2% (inactive) in experiment [3]; -3.95% (inactive) in experiment [5]; 15.7% (inactive) in experiment [11]; 8.96% (inactive) in experiment [12]; 18% (inactive) in experiment [13]. The inhibition of aggregation in experiment [2] was 18.9% (inactive). Further, the results for the nuclei count in experiment [2] and in experiment [3] were 115% and 138%, respectively. In addition, the z-score was 0.287 in experiment [4] (setting [14]), -1.2 in experiment [4] (setting [15]) and 0.0324 in [4] (setting [16]). Further, the fluorescence slope in experiment [6] was -0.526 (inactive); in experiment [9], 0.00646 (inactive). Moreover, the NADPH fluorescence slope in experiment [7] was -7e-05 (inactive). In experiment [8], the slope was 0.00563 (inactive). For the same compound, the call in [10] was inactive.

`CCOC(=O)C1/C(=N\O)CC(C)(O)C(C(=O)OCC)C1c1ccc(N(C)C)cc1` (configuration not stated): in experiment [1], the cell count stood at 497. Moreover, the inhibition in [1] was -1.5% (inactive); in [3], -131% (inactive); in experiment [5] it was 1.9e-07% (inactive); in experiment [11] it was 0.652% (inactive); in [12], 10.4% (inactive); in experiment [13], 16% (inactive). In addition, in [2], the inhibition of aggregation is -7.6% (inactive). Also, the nuclei count in experiment [2] was 106%; in experiment [3], 152%. The z-score was -0.215 in experiment [4] (setting [14]), 1.47 in experiment [4] (setting [15]) and 0.208 in experiment [4] (setting [16]). Besides, the fluorescence slope was -0.427 (inactive) in experiment [6] and 0.00445 (inactive) in [9]. Moreover, the NADPH fluorescence slope in [7] is -4.6e-05 (inactive). For the same compound, the slope in [8] is 0.00546 (inactive). Moreover, the compound was classed as inactive in experiment [10].

For `O=C(Nc1ccccc1C(=O)NCCCn1ccnc1)c1ccccc1`, the cell count in experiment [1] came to 440. The inhibition in experiment [1] is -10.6% (inactive); in [3] it was -58.9% (inactive); in [5], 3.97% (inactive); in experiment [11] it was -14.6% (inactive); in experiment [12] it was 12.2% (inactive); in [13], 22.1% (inactive). In [2], the inhibition of aggregation was 9.5% (inactive). Further, the nuclei count in experiment [2] was 110%; in [3], 90.3%. The z-score in experiment [4] (setting [14]) is 0.245; in [4] (setting [15]), 0.366; in experiment [4] (setting [16]), -0.747. Moreover, the fluorescence slope was -0.353 (inactive) in experiment [6] and 0.00574 (inactive) in experiment [9]. For the same compound, in experiment [7], the NADPH fluorescence slope is 1.7e-06 (inactive). In addition, the slope in [8] was 0.00553 (inactive). In addition, the compound was classed as inactive in experiment [10].

As for `CCCCCC1CC(CC#CCN2CCOCC2)C(=O)O1` (configuration not stated), in experiment [1], the cell count came out at 620. Besides, the inhibition in [1] was -2.8% (inactive); in experiment [3], -6.1% (inactive); in experiment [5], 3.49% (inactive); in [11], -4.86% (inactive); in experiment [12], -1.94% (inactive); in [13], 10.9% (inactive). The inhibition of aggregation in experiment [2] was 10.5% (inactive). Besides, the values for the nuclei count in [2] and in experiment [3] were 90.2% and 128%, respectively. Besides, the z-score was 0.645 in experiment [4] (setting [14]), -0.292 in experiment [4] (setting [15]) and 0.592 in experiment [4] (setting [16]). The fluorescence slope in experiment [6] was -0.452 (inactive); in experiment [9], 0.00481 (inactive). Besides, the NADPH fluorescence slope in experiment [7] was -4.2e-05 (inactive). In addition, in experiment [8], the slope was 0.00528 (inactive). In experiment [10], the compound was classed as inactive.

Values taken from PubChem BioAssay.
